In PubChem BioAssay (NCATS):

assay: qHTS profiling of the MIPE4 collection as inhibitors of Plasmodium falciparum (3D7) proliferation (AID 743344);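 further: scaled between DMSO vehicle wells and 0.29 µM artemisinin as full inhibition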; conditions: P. falciparum 3D7 in erythrocytes, SYBR Green DNA fluorescence, 72 h; at 28.5 µM unless noted
Excerpt: Plasmodium falciparum is a virulent malarial parasite that kills 1-2 million people worldwide each year. Transmitted by mosquitoes, the sporozoite form of the parasite enters the blood stream to infect hepatocytes, where they become merozoites that infect red blood cells (erythrocytes). Within erythrocytes, merozoites begin a […] cycle of growth and division, after which the parasite is released to infect new red blood cells. Gametocytes, which form within erythrocytes as well, circulate in the bloodstream and are ingested by the mosquito, thereby completing the life cycle. To profile malarial isolates for differential chemical responses and to identify inhibitors of malarial growth, an assay that measures P. falciparum growth and replication within erythrocytes was employed. This assay uses a DNA binding fluorescent dye (SYBR Green) to detect parasite DNA following cell lysis. Because mature erythrocytes lack DNA, only Plasmodium-derived DNA is detected.
The SYBR Green viability assay was adapted from a method described previously (Plouffe et al., 2008). For screening 3 ul culture medium was dispensed into 1536 well black clear bottom plates (Aurora Biotechnologies) using a Multidrop Combi (Thermo Fisher Scientific Inc.), 23 nL compounds in DMSO were added by a pin tool (Kalypsys), and 5 ul of erythrocytes infected with P. falciparum (0.3% parasitemia, 2.5% hematocrit final concentration) were added. The plates were incubated at 37 C in a humidified incubator in 5% CO2 for 72 h, and 2 ul lysis buffer (20 mM Tris HCl, 10 mM EDTA, 0.16% saponin, 1.6% triton X, 10X SYBR Green I supplied as 10,000X […] by Invitrogen) was added to each well. The plates were mixed for 25 sec with gentle shaking and incubated overnight at room temperature in the dark. The following morning, fluorescence intensity at 485(14) nm excitation and 535(25) nm emission wavelengths was measured on an EnVision (Perkin Elmer) plate reader. Plate reads were normalized relative to the control inhibitor (0.29 uM artemisinin) and vehicle (DMSO) wells present on each plate and then corrected by an algorithm using vehicle-only control plates at the beginning and end of the compound plate stack.

| Compound | parasite growth, % of DMSO control |
| --- | --- |
| CCC(=O)O[C@]1(C(=O)CCl)[C@@H](C)C[C@H]2[C@@H]3CCC4=CC(=O)C=C[C@]4(C)[C@@]3(F)[C@@H](O)C[C@@]21C | 6.83% |
| NS(=O)(=O)c1cc2c(cc1Cl)NC(C(Cl)Cl)NS2(=O)=O (stereo not given) | 84.2% |
| Cn1c(=O)c2c(ncn2CC(O)CO)n(C)c1=O (stereo not given) | 85.8% |
| CC(C)(C#N)c1cc(Cn2cncn2)cc(C(C)(C)C#N)c1 | 89.6% |
| C[C@@H]1C[C@H]2[C@@H]3CCC4=CC(=O)C=C[C@]4(C)[C@@]3(Cl)[C@@H](O)C[C@]2(C)[C@@]1(OC(=O)c1ccco1)C(=O)CCl | 5.2% |
| O=S(=O)(O)CCS | 87.9% |
| COc1ccccc1OCC(O)COC(N)=O (stereo not given) | 94.6% |
| CNS(=O)(=O)CCc1ccc2[nH]cc(C3CCN(C)CC3)c2c1 | 97.5% |
| CCCCS(=N)(=O)CCC(N)C(=O)O (stereo not given) | 102% |
| Cc1onc(-c2ccccc2Cl)c1C(=O)N[C@@H]1C(=O)N2[C@@H]1SC(C)(C)[C@@H]2C(=O)O | 86.7% |
| CN1CCN(c2c(F)cc3c(=O)c(C(=O)O)cn4c3c2OCN4C)CC1 | 90.8% |
| NC(=O)c1cccc(N)c1 | 96.3% |
| COc1c(N2CCNC(C)C2)c(F)cc2c(=O)c(C(=O)O)cn(C3CC3)c12 (stereo not given) | 17.5% |
| Nc1[nH]c(=O)ncc1F | 408% |
| CC1=CC(=O)c2ccccc2C1=O | 40.3% |
| NC(N)=NC(N)=NCCc1ccccc1 | 21.2% |
| CNC1CCCN(c2c(F)cc3c(=O)c(C(=O)O)cn(C4CC4)c3c2OC)C1 (stereo not given) | 20.4% |
| O=C(N[C@H](CO)[C@H](O)c1ccc([N+](=O)[O-])cc1)C(Cl)Cl | 94.4% |
| NC(=O)c1ccc2[nH]ccc2c1 | 98% |
| C[C@@H](NCCCc1cccc(C(F)(F)F)c1)c1cccc2ccccc12 | 16.2% |

| Compound | parasite growth, % of DMSO control |
| --- | --- |
| N[C@@H](Cc1ccc(O)c(O)c1)C(=O)O | 85.4% |
| COc1ccc2cc3[n+](cc2c1OC)CCc1cc2c(cc1-3)OCO2 | 5.45% |
| CC1=NN(c2ccccc2)C(=O)C1 | 89.4% |
| NCCCC(O)(P(=O)(O)O)P(=O)(O)O | 96% |
| CCn1cc(C(=O)O)c(=O)c2cc(F)c(N3CCNCC3)nc21 | 35.6% |
| CCN1CCCC1CNC(=O)c1cc(S(N)(=O)=O)ccc1OC (stereo not given) | 101% |
| CCOC(=O)[C@H](CCc1ccccc1)N[C@H]1CS[C@H](c2cccs2)CN(CC(=O)O)C1=O | 5.73% |
| CCc1cc(C(N)=S)ccn1 | 4.85% |
| O=C(O)c1ccc(-n2nc(-c3ccccc3O)nc2-c2ccccc2O)cc1 | 50.5% |
| COC(=O)Nc1nc2ccc(C(=O)c3ccccc3)cc2[nH]1 | 61.1% |
| O[C@@H](CNC[C@H](O)[C@H]1CCc2cc(F)ccc2O1)[C@@H]1CCc2cc(F)ccc2O1 | 6.58% |
| O=C(O)C1CCCN(CCC=C(c2ccccc2)c2ccccc2)C1 (stereo not given) | 82.1% |
| NC1(c2ccc(-c3nc4ccn5c(=O)[nH]nc5c4cc3-c3ccccc3)cc2)CCC1 | 5.65% |
| COc1ccc2c(c1)c(CC(=O)OCC(=O)O)c(C)n2C(=O)c1ccc(Cl)cc1 | 78.3% |
| CCN[C@H]1C[C@H](C)S(=O)(=O)c2sc(S(N)(=O)=O)cc21 | 93.1% |
| CNNCc1ccc(C(=O)NC(C)C)cc1 | 72.9% |
| N=C(N)c1ccc(OCCCCCOc2ccc(C(=N)N)cc2)cc1 | 5.02% |
| CC1CC2C3CCC4=CC(=O)C=C[C@]4(C)[C@@]3(F)[C@@H](O)C[C@]2(C)[C@@]1(O)C(=O)CO (stereo not given in full) | 85.2% |
| C1CCC(C(CC2CCCCN2)C2CCCCC2)CC1 (stereo not given) | 6.92% |
| CC(=O)Oc1ccccc1C(=O)Nc1ncc([N+](=O)[O-])s1 | 4.65% [at 57.5 µM] |
